Experimental data reported in PubChem BioAssay (NCATS).
Inconclusive results are not listed. Where a call stands in place of a potency, no number is given. Calls of active or inactive are those of the source. The call rests on the fitted dose curve; in most records, active means well fitted curve in the direction sought with a large enough effect; inconclusive means small, poorly fitted or top-dose-only effect, or another doubt; inactive means no such curve, though single readings can be large; an effect the other way counts as inactive or inconclusive.

What was measured:
[1] = target: Aldehyde dehydrogenase, mitochondrial (Homo sapiens) (UniProt P05091); assay: qHTS for Inhibitors of the Aldehyde Dehydrogenase Family (ALDH2) Primary screen (AID 2061308); further: nearly all actives have a fitted effect of over 55% in size
[2] = target: Retinaldehyde dehydrogenase 3 (Homo sapiens) (UniProt P47895); assay: qHTS for Inhibitors of the Aldehyde Dehydrogenase Family (ALDH1A3) Primary screen (AID 2061315)

| Structure (SMILES) | Potency [1] | Potency [2] |
| --- | --- | --- |
| CCOC(=O)c1cc2c([nH]1)CCCC2=O | inactive | inactive |
| COc1ccc(CC(=O)Nc2ccc(S(=O)(=O)Nc3cc(C)on3)cc2)cc1OC | inactive | inactive |
| Cc1cc(-c2nnc3n2CCCCC3)c(C)n1-c1ccc(C#N)cc1 | inactive | inactive |
| CCCCN(C)C(=O)Cn1nc(-c2ccc(F)cc2)ccc1=O | inactive | inactive |
| COc1cc(NS(=O)(=O)c2ccc(C)cc2)ccc1C(=O)Nc1nc(-c2ccccc2)cs1 | inactive | inactive |
| CCOC(=O)CC(=O)Nc1ncnc2c1C(c1ccccc1)c1c(ccc3ccccc13)O2 (stereo not drawn) | inactive | inactive |
| O=S(=O)(NC1CCCC(NS(=O)(=O)c2c(F)cccc2F)C1)c1ccc2c(c1)OCCO2 (stereo not drawn) | inactive | inactive |
| N=c1c2c(ncn1-c1ccccc1)Oc1ccc3ccccc3c1C2c1ccc2c(c1)OCO2 (stereo not drawn) | inactive | inactive |
| Cc1cc(C)nc(NC(=S)N2CCN(c3ccc(F)c(F)c3F)CC2)c1 | inactive | inactive |
| Cc1cc(C)nc(NC(=S)N2CCN(c3nsc4ccccc34)CC2)c1 | inactive | inactive |
| Cc1cc2c(s1)c1cnn(Cc3ccc(Br)cc3)c(=O)c1n2C | inactive | inactive |
| Cc1cc2c(s1)c1c(C)nn(Cc3ccccc3F)c(=O)c1n2C | inactive | inactive |
| CC1=C(C(=O)Nc2ccccc2)C(c2ccccc2Cl)N=C(Nc2nc3ccccc3o2)N1 (stereo not drawn) | inactive | inactive |
| N#Cc1ccc(NC(=O)Nc2nnc(-c3ccncc3)s2)cc1 | inactive | inactive |
| Nc1nc(NCc2ccc(-c3ccnc(C(F)(F)F)c3)cc2)c2ccccc2n1 | inactive | inactive |
| O=[S+]([O-])(Nc1ccc(N2CCNCC2)cc1)c1ccc(NCc2cccc(Cl)c2O)cc1 | inactive | inactive |
| N[C@@H](Cc1ccc(O[S+](=O)([O-])c2cccc3cccnc23)cc1)C(=O)N1CCN(c2ccccc2)CC1 | inactive | inactive |

| Structure (SMILES) | Potency [1] | Potency [2] |
| --- | --- | --- |
| COc1cccc(NC(=S)N2CCN(c3cc(C(F)(F)F)cc(C(F)(F)F)c3)CC2)n1 | inactive | inactive |
| CC(=O)NC1CCN(c2nc(-c3ccc(Br)cc3)cs2)CC1 | inactive | inactive |
| CCCn1c(-c2ccc(F)cc2)nc2c(NCCN3CCOCC3)nc(C)nc21 | inactive | inactive |
| C=Cc1nc(Nc2cc(F)cc(F)c2)nc(NC2CCCC2)n1 | inactive | inactive |
| COc1ccccc1C(=O)Nc1nc(-c2ccccc2)cs1 | inactive | inactive |
| O=S(=O)(Nc1nc(-c2ccccc2C(F)(F)F)nc2ccccc12)c1ccc(-c2ccnc(C(F)(F)F)c2)cc1 | inactive | inactive |
| Cc1nc(-c2ccccc2)oc1-c1ccc2ncnc(NCCc3cnc[nH]3)c2c1 | inactive | inactive |
| Cc1cc(C)nc(NC(=S)N2CCN(c3cc(Cl)c(Cl)c(Cl)c3)CC2)c1 | inactive | inactive |
| CS(=O)(=O)c1ccc(-c2csc(N3CCC(C(N)=O)CC3)n2)cc1 | inactive | inactive |
| N#Cc1ccc(-c2ccc(=O)n(CC(=O)NCCc3ccccc3)n2)cc1 | inactive | inactive |
| Nc1cccc(S(=O)(=O)N2CCN(S(=O)(=O)c3c(F)cccc3F)CC2)c1 | inactive | inactive |
| Fc1ccc(Nc2nc(-c3ccncc3)nc3ccccc23)cc1F | inactive | inactive |
| Cc1ccc(S(=O)(=O)Nc2cnccc2C(=O)Nc2ccc(S(=O)(=O)Nc3nccs3)cc2)cc1 | inactive | inactive |
| CN(C)[C@@H]1CCN(c2cccc(Nc3nn4c(=O)c5ccccc5nc4s3)c2)C1 | inactive | inactive |
| COc1ccc(C(=O)Nc2nc(-c3ccccc3)cs2)c(OC)c1 | inactive | inactive |
| CC(C)(C)c1cccc(NC(=O)Nc2nnc(-c3ccncc3)s2)c1 | inactive | inactive |
| Cc1ccc(CNc2ccc(N3CCN(C(=O)OC(C)(C)C)CC3=O)cc2)cc1 | inactive | inactive |
